From PubChem BioAssay
Active and inactive are the calls of the source. Unless noted, the rule behind the calls is not given here.

Columns and labels:
[1] = anti-His antibody binders, primary screen, artefact control for SMM control protein annotation, biochemical, small-molecule microarray, 635 nm fluorescence (AID 1128); conditions: anti-His Alexa647 antibody binding, higher = more signal;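 note: score merges feature fluorescence with signal-to-noise for each printed compound spot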
[2] = system: Human papillomavirus type 1a E7 protein (residues 1-88); assay: HPV1a E7 small-molecule binders, primary screen, biochemical, small-molecule microarray, residues 1-88, 635 nm (AID 1129); conditions: small-molecule microarray binding, fluorescence 635 nm; higher = more signal
[3] = target: Focal adhesion kinase 1 (Homo sapiens) (UniProt Q05397); assay: small-molecule microarray binders of FAK, primary screen, biochemical, 635/667 nm fluorescence, BSA, DTT (AID 1130); conditions: PTK2 binding, 635 nm fluorescence, higher = more signal;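 note: composite of spot emission at 667 nm and signal to noise over triplicate slides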
[4] = system: Fibrinogen (Alexa647-labelled); assay: fibrinogen binders on compound microarrays, profiling panel, artefact control for SMM control-protein annotation, biochemical, small-molecule microarray, 635/667 nm fluorescence (AID 1131); conditions: fibrinogen-A647 binding fluorescence, higher = more signal;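 note: z-score merges 667 nm fluorescence with per-spot signal-to-noise over triplicate slides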
[5] = target: Follistatin (Homo sapiens) (UniProt P19883); assay: follistatin binders on small-molecule microarrays, primary screen, biochemical, small-molecule microarray, 635/667 nm fluorescence (AID 1132); conditions: FST binding, 635 nm fluorescence, higher = more signal
[6] = target: Fibroblast growth factor 2 (Homo sapiens) (UniProt P09038); assay: FGF2 binders on small-molecule microarrays, primary screen, biochemical, small-molecule microarray, 635/667 nm fluorescence (AID 1133); conditions: small-molecule microarray binding, FGF2, fluorescence 635/667; higher = more signal
[7] = mitochondrial membrane potential change in A549 cells, profiling panel, cell-based, JC-1 fluorescence, basal, 24 h, 100 nL (AID 1138); conditions: higher = more signal;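 note: A549 lung adenocarcinoma cells under basal conditions with no added stimulus; test concentration not given here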
Lefty1 = Lefty1 binders on small-molecule microarrays, primary screen, biochemical, small-molecule microarray, 635/667 nm fluorescence (AID 1139); conditions: small-molecule microarray binding, fluorescence 635/667; higher = more signal
[8] = system: wheat germ agglutinin (Triticum aestivum), Alexa647-labelled; assay: wheat germ agglutinin binders on compound microarrays, profiling panel, artefact control for SMM control-protein annotation, biochemical, small-molecule microarray, 635/667 nm fluorescence (AID 1140); conditions: WGA-A647 binding, 635 nm fluorescence, higher = more signal;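 note: score merges 667 nm feature emission with signal to noise over triplicate slides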
[9] = target: Luciferin 4-monooxygenase (Photinus pyralis) (UniProt P08659); assay: firefly luciferase enzyme inhibitors, primary screen, biochemical, luminescence, purified enzyme, 2006 set (AID 1141); conditions: SteadyGlo luminescence, 30 min, higher = more signal, called active from +8 up or from −8 down;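 note: cell-free assay with purified firefly luciferase at 100 ng per well in PBS; test concentration not given here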
[10] = system: Wnt5a (protein binding on small-molecule microarray); assay: Wnt5a binders on small-molecule microarray, primary screen, biophysical, 635/667 nm fluorescence (AID 1142); conditions: 635 nm fluorescence, higher = more signal;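 note: fluorescence read at 667 nm with signal to noise per printed feature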
[11] = cell viability in Huh7 cells, primary screen, cytotoxicity control for HCV replication inhibitor project, CellTiter-Glo luminescence, basal, 48 h (AID 1143); conditions: Huh7 HCV replicon, higher = more signal, called active from +8 up or from −8 down;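 note: Huh7 hepatoma cells carrying a hepatitis C replication reporter with no stimulus; test concentration not given here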
[12] = P. aeruginosa biofilm formation inhibitors, primary screen, PAO1 strain, BacTiter-Glo luminescence, LB-PBS (AID 1144); conditions: 12 h, higher = more signal
[13] = CREB reporter modulators without forskolin, primary screen, cell-based, PC12, CRE-LacZ reporter, unstimulated (AID 1145); conditions: no forskolin, luminescence, 4.5 h, higher = more signal, called active from +8 up or from −8 down
[14] = CREB reporter modulators under forskolin, primary screen, cell-based, PC12, CRE-LacZ reporter, forskolin-stimulated (AID 1146); conditions: luminescence, 4.5 h, higher = more signal, called active from +8 up or from −8 down;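 note: PC12 cells with 6xCRE LacZ reporter stimulated by forskolin 10 µM; beta-galactosidase reporter signal reflecting CREB driven transcription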
[15] = target: Streptavidin (Streptomyces avidinii) (UniProt P22629); assay: streptavidin binders on small-molecule microarray, primary screen, artefact control for SMM compound annotation, biophysical, 635/667 nm fluorescence (AID 1147); conditions: streptavidin binding, higher = more signal;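 note: signal reflects streptavidin binding to arrayed compounds as a control protein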
[16] = small-molecule binders of probe aInhba, primary screen, biochemical, small-molecule microarray, 635/667 nm fluorescence (AID 1148); conditions: higher = more signal;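 note: score merges 667nm spot fluorescence with signal-to-noise for antibody binding to printed compounds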
Torsin-1A (Homo sapiens) [17] = target: Torsin-1A (Homo sapiens) (UniProt O14656); assay: torsin A binders from cell lysate, primary screen, small-molecule microarray, wild-type, 635/667 nm (AID 1149); conditions: COS7 hTOR1A-WT lysate, 635 nm fluorescence, higher = more signal
Torsin-1A (Homo sapiens) [18] = target: Torsin-1A (Homo sapiens) (UniProt O14656); assay: small-molecule binders of mutant TOR1A in lysate, primary screen, cell lysate, small-molecule microarray, COS7 lysate, 635/667 nm fluorescence (AID 1150); conditions: COS7 hTOR1A mutant lysate, 635 nm fluorescence, higher = more signal;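 note: score pools 667 nm emission and signal to noise measuring lysate protein binding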
[19] = system: Sonic hedgehog protein (Shh); assay: small-molecule binders of Shh protein, primary screen, biochemical, small-molecule microarray, 635/667 nm fluorescence (AID 1151); conditions: small-molecule microarray binding, 635 nm fluorescence; higher = more signal;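 note: Shh protein binding to compounds spotted on small-molecule microarray slides; score combines spot fluorescence intensity with signal-to-noise across triplicate slides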

Sequence of Follistatin (Homo sapiens) (P19883 whole entry, looked up): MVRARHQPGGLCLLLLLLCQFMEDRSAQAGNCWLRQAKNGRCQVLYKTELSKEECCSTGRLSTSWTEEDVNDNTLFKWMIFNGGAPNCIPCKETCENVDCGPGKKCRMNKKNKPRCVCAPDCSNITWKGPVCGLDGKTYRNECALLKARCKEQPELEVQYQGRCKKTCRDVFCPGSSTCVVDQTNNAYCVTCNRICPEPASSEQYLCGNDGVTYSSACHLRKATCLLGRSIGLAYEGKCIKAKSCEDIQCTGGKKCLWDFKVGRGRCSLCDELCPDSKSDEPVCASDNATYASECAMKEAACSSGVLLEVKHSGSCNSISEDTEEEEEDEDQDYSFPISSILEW
Sequence of Streptavidin (Streptomyces avidinii) (P22629 whole entry, looked up): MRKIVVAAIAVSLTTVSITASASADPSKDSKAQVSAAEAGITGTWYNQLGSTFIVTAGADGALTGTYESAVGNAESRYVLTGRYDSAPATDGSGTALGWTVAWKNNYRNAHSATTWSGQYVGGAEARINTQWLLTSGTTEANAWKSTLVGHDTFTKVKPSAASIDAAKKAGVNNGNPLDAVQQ
Sequence of Torsin-1A (Homo sapiens) (O14656 whole entry, looked up): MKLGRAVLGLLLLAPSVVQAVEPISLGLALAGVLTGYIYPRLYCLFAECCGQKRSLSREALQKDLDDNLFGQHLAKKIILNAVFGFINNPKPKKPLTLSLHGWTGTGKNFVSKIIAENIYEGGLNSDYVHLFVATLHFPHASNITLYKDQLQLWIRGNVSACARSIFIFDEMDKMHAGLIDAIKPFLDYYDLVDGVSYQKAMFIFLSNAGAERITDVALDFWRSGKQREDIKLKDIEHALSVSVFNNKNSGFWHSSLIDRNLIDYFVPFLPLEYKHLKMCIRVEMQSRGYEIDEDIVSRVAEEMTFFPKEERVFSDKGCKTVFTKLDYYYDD
Sequence of Fibroblast growth factor 2 (Homo sapiens) (P09038 whole entry, looked up): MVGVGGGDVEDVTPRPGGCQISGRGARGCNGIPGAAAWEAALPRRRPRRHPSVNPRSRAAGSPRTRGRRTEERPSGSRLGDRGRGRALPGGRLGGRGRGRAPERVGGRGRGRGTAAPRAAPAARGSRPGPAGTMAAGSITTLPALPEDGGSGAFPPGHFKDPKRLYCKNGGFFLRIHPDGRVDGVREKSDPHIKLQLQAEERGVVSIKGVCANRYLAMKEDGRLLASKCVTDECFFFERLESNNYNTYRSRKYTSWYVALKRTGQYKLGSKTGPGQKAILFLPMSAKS
Sequence of Luciferin 4-monooxygenase (Photinus pyralis) (P08659 whole entry, looked up): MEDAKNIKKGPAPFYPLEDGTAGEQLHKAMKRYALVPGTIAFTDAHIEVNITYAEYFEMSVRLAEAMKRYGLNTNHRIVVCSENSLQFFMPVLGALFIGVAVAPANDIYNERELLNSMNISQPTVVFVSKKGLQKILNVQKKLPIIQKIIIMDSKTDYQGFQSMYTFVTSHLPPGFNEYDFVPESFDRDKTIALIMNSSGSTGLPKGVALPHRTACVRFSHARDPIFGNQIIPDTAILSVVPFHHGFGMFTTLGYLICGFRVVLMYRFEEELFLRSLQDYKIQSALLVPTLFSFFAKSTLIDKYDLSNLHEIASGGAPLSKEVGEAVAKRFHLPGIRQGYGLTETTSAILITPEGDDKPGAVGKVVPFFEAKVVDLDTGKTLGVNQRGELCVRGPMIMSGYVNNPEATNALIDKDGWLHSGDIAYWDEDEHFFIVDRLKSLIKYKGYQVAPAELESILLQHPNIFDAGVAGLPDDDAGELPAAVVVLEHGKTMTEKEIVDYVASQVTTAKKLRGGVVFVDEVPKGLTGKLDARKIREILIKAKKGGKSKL
Sequence of Focal adhesion kinase 1 (Homo sapiens) (Q05397 whole entry, looked up): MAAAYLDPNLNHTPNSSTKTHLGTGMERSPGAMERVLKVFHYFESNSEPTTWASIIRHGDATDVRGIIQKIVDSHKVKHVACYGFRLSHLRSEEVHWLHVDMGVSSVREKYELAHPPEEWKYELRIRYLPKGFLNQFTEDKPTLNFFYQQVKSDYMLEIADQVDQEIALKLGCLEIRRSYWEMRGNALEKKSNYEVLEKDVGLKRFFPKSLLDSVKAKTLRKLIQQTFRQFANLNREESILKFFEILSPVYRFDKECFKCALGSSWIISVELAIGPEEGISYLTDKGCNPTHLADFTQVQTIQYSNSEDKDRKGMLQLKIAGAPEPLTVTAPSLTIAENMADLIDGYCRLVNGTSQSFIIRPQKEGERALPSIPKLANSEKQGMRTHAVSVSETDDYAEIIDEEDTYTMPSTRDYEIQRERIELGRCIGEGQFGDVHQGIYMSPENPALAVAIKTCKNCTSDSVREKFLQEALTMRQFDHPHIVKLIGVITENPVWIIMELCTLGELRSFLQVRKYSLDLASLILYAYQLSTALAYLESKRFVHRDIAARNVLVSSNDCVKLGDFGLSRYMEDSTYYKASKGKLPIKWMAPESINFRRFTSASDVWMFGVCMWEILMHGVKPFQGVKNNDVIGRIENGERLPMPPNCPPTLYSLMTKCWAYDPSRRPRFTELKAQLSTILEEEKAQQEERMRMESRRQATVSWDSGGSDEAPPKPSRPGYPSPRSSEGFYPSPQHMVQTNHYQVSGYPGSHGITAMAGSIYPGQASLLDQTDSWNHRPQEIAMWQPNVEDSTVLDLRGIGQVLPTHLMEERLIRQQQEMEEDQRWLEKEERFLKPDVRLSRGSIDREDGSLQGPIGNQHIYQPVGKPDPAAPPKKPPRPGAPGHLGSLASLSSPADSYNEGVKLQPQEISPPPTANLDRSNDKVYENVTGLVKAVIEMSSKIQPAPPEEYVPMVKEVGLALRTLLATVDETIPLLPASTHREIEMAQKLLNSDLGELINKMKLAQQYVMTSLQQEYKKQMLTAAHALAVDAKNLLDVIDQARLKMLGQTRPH

Compound	composite z-score [1]	composite z-score [2]	composite z-score [3]	composite z-score [4]	composite z-score [5]	composite z-score [6]	z-score [7]	composite z-score (Lefty1)	composite z-score [8]	z-score [9]	composite z-score [10]	z-score [11]	z-score [12]	z-score [13]	z-score [14]	composite z-score [15]	composite z-score [16]	composite z-score (Torsin-1A (Homo sapiens) [17])	composite z-score (Torsin-1A (Homo sapiens) [18])	composite z-score [19]
COc1ccc(CN(C2=CC[C@@]3(C(N)=O)C(=O)C(Cl)=C(Cl)C(=O)[C@@]3(C#N)C2)S(=O)(=O)c2ccc(Br)cc2)cc1	1.89	0.289	0.0558	0.115	-0.539	-0.537	-1.87	-0.53	0.324	-5.26 (inactive)	-0.0312	-3.6 (inactive)	-0.897 (inactive)	33.6 (active)	119 (active)	0.62	-0.0006	0.385	0.448	-0.245
[N-]=[N+]=Nc1ccccc1[C@@H]1OC(c2ccc(OCCCO)cc2)=N[C@]1(Cc1ccccc1)C(=O)NCC(O)CO (stereo not given in full)	2.23	0.95	0.587	0.966	1.4	1.06	1.63	-0.823	1.2	-4.93 (inactive)	0.951	-3 (inactive)	0.255 (inactive)	0.834 (inactive)	-1.8 (inactive)	1.34	0.572	0.436	1.47	-0.231
COC(=O)c1c2oc(c1C(=O)OC)C(=O)N(C)Cc1cn(nn1)C[C@H](Cc1ccccc1)NC(=O)N[C@H](CO)CC2	-0.0688	-1.52	-0.27	-1.15	-0.0414	-0.438	-0.209	0.244	-0.272	0.247 (inactive)	-0.334	0.336 (inactive)	0.553 (inactive)	0.148 (inactive)	-0.324 (inactive)	-0.403	-0.0576	-0.794	-0.641	0.624
C=C[C@@H](OC)[C@H](OC(=O)Nc1ccc(SC)cc1)c1ccc(O)c(F)c1	3.07	1.23	0.566	0.763	1.11	0.207	-1.47	0.885	0.679	-1.59 (inactive)	0.183	-1.57 (inactive)	-1.04 (inactive)	0.847 (inactive)	0.425 (inactive)	-0.376	0.0679	0.242	0.679	1.14
CN1C(=O)C2C=CC(C(O)C#Cc3ccccc3)N(Nc3ccccc3)C2C1=O (stereo not given)	0.974	1.24	0.884	0.985	1.18	0.101	1.11	0.473	1.24	-1.21 (inactive)	0.399	0.254 (inactive)	-0.141 (inactive)	-0.515 (inactive)	0.526 (inactive)	1.38	0.153	0.663	0.889	0.592
COCCCNC(=O)[C@@]1(Cc2ccccc2N=[N+]=[N-])COC(c2ccc(OCCCO)cc2)=N1	1.47	1.22	0.614	0.967	0.773	-0.186	0.961	-0.351	0.976	-2.1 (inactive)	0.926	-1.63 (inactive)	0.53 (inactive)	-0.641 (inactive)	-0.849 (inactive)	1.63	0.0184	0.308	0.614	-0.676
C=C(C(=O)CC[C@@H](OC(C)=O)c1ccc(CO)o1)C(C)C	0.922	-0.218	-0.26	0.454	1.33	1.49	-0.246	1.59	-0.0963	-1.76 (inactive)	0.911	1.18 (inactive)	-0.947 (inactive)	0.275 (inactive)	2.17 (inactive)	0.0155	-0.0427	-0.427	-0.0059	1.91
COC(=O)[C@@]1(Cc2ccccc2)[C@@H]2C(=CC(=O)[C@H]2CC(=O)C(=O)N(C)C)CN1C(=O)c1ccccc1	2.15	1.25	0.745	0.0523	0.324	-0.147	-0.312	-0.271	0.407	-21 (active)	0.117	-2.86 (inactive)	0.421 (inactive)	0.0075 (inactive)	0.087 (inactive)	-0.0043	0.308	0.2	0.239	-0.2
C=CCN1C(=O)[C@@]2(O[C@@H](CCn3cc([C@H](O)c4ccccc4)nn3)[C@H]([Si](C)(C)c3ccc(OC)cc3)[C@H]2C)c2cc(N3CCC3=O)ccc21	1.65	1.09	-0.082	-0.117	0.345	0.0863	2.25	-0.127	0.552	-1.21 (inactive)	-0.162	-1.83 (inactive)	-1.01 (inactive)	17 (active)	-1.02 (inactive)	-0.101	-0.154	0.195	0.183	-0.0053
